The record followed here is PubChem BioAssay (NCI).

Where “and” joins values, the source holds several entries; their conditions need not be identical. Equal entries are not always repeated. This is part of a sample that, as a whole, favours compounds with a hit. Of some 83,000 tested, about 20% had one in any assay.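 Note: values are percent growth. 100 is the growth of untreated cells, values between 100 and 0 indicate rising inhibition; between -100 and 0 indicates cell death.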 Values without a mark were called inactive. Calls of active or inactive are those of the source. Where a SMILES comes first, the peptide text is derived from it. The star is where a group is joined. Trt = c1ccc(C(c2ccccc2)(c2ccccc2)*)cc1; Cbz = O=C(OCc1ccccc1)*

One assay relates to OVCAR-3 ovarian. Kind of assay: NCI-60 one-dose screen, 48 h (100 = growth as untreated, 0 = no growth, -100 = all killed). The note with it: 10 µM. How it is done:
Growth inhibition of the OVCAR-3 human tumor cell line is measured as a screen for anti-cancer activity. Cells are grown in 96 well plates and exposed to the test compound for 48 hours. Compounds are tested at a single concentration, which is 10^-5 M for most compounds. The reported endpoint is percent growth (GI% or GIPRCNT), where numbers from 0 - 100% represent growth inhibition, and numbers from -100% - 0 represent cell death. For example, a value of 40 represents 60% growth inhibition. A value of 0 means no net growth occurred over the course of the experiment. A value of -40 indicates 40% of cells at the beginning of the experiment died by the end of the experiment. A value of -100 means all cells are dead at the end of the experiment.
NCI-60 Human Tumor Cell Lines Screen was performed using the standard one-dose NCI protocol, which is described in more detail at https://dtp.cancer.gov/discovery_development/nci-60/default.htm.
Compounds with GIPRCNT values below 10 were considered active. Activity score was based on GIPRCNT using the following formula: […]
Score is 0 for GIPRCNT values of 100 or above, 50 for GIPRCNT values of 0, and 100 for GIPRCNT values of -100.
Regarding `O=C(Nc1c(Cl)cccc1Cl)Oc1cccc2cccnc12`, the growth is 14%.
`O=C(Nc1cccc(Br)c1)Oc1cccc2cccnc12`: the growth is 119%.
On to `COc1ccc(-c2cscc2N)cc1`, for which the growth is 112%.

Still in this assay, the particulars now being: 10 µM unless noted.
As to `COC(=O)C(CSC(c1ccccc1)(c1ccccc1)c1ccccc1)NC(=O)C(CC(N)=O)NC(=O)OCc1ccccc1` (stereo not drawn) (Cbz-Asn-Cys(Trt)-OMe; configuration not given here), the growth is -5.78% (active).
As to `Cc1ccc2nc(C[n+]3ccc4ccccc4c3)ccc2c1`, the growth is 52.8%.
Take `CCCCCCCCCCCCCCCCOP(=O)([O-])OCC[N+](C)(C)C`: the growth was 33.4%.
As for `COC(=O)c1nc(=S)[nH]c(C(=O)OC)c1C(=O)c1ccccn1`, the growth is 34.5%.
Regarding `CC1OC(OC2C(OC3CCC4(C)C(CCC5(C)C4CC=C4C6CC(C)(C)CCC6(CO)C(O)CC45C)C3(C)C)OC(C(=O)O)C(OC3OC(COC4OC(CO)C(O)C(O)C4O)C(O)C(O)C3O)C2O)C(O)C(O)C1O` (stereo not given), the growth is -50.7% (active).
For `O=C(CC1(O)C(=O)Nc2c(Cl)ccc(Cl)c21)c1ccc(Cl)cc1Cl` (stereo not given), the growth is 106%.
Still for that read-out and setting: then `CC(C)(C)c1ccc(O)c(C2CCCCC2)c1`, with 110%; and `CCCCCCC(C)c1ccccc1O` (stereo not given) (tested in a mixture with another compound), with 111%.
Take `N#CSCc1ccc(Cl)c(CSC#N)c1`: the growth was 46.3%.
Regarding `CCN(CC)CCOc1ccc(-c2nc3cc(Cl)ccc3s2)cc1`, the growth was -4.49% (active).
Take `COC(=O)Nc1nc2ccc(C(=O)c3ccccc3)cc2[nH]1`: the growth is -50.1% (active) and -60.4% (active) and -59.4% (active).
Consider `Nc1ncnc2c1ncn2C1OC(CO)C(O)C1O` (stereo not given), for which the growth was 116% and 89.8% and 108%.
For the compound `C[N+](C)=c1ccc2nc3c(cc(NCCCNc4cc5oc6cc(=[N+](C)C)ccc-6nc5c5ccccc45)c4ccccc43)oc-2c1`, the growth was -54.5% (active).
`O=C(O)c1ccc2c3c(ncnc13)-c1ccccc1C2=O`: the growth was 83.4%.
Same read-out and setting: then `CCCCCCCCCCCCCCCC[N+](C)(CCO)Cc1cnc[nH]1` (stereo not given), with -36.9% (active); and `C=C(Cl)C(=NC(C)(C)C)Nc1ccccc1C`, with 65.9%.
As to `CNC(=O)N/N=C/c1ccc([N+](=O)[O-])o1`, the growth was 103%.
For the compound `N#CC1C(=O)SC2c3ccccc3C(=O)c3ccccc3C12` (stereo not given), the growth is 109%.
For the compound `CCC(=O)Sc1ccccc1C(=O)Nc1ccc(Cl)cc1`, the growth is 39.9%.
With `COC(=O)c1nc(=S)[nH]c(C(=O)OC)c1C(=O)c1ccc2ccccc2c1`, the growth was 109%.
On to `CN(Cc1cnc2nc(N)nc(N)c2n1)c1ccc(C(=O)NC(CCC(=O)O)C(=O)O)cc1` (stereo not given), for which the growth is 37.8%.
For `Cn1c2ccccc2c2nnc(N/N=C/c3ccccn3)nc21`, the growth was 23.5%.
Regarding `O=C(/C=C/c1cccc(Cl)c1)c1ccccc1`, the growth is 84.9% and 80.5%.
Still for that read-out and setting: then `C=CCOc1ccc(N=NC(C#N)C#N)cc1`, with 39.7%; and `CC(=Nc1ccc(N(C)C)cc1)c1ccccc1`, with 25.3%.
With `Cc1ccnc(NC(c2ccccc2)c2ccc3cccnc3c2O)c1` (stereo not given), the growth was 19.5%.
With `CCOc1ccc(-c2nc3ccc(-c4nc5ccc(N6CCN(C)CC6)cc5[nH]4)cc3[nH]2)cc1`, the growth is -100% (active).
With `Cc1ccc2nc(-[n+]3cc4ccccc4cc3C)ccc2c1`, the growth is 44.6%.
With `COc1ccc(N=N/N=c2\sc3cc(OC)ccc3n2C)cc1`, the growth was 97.8%.
`c1ccc2c(c1)Nc1cc3ccccc3cc1N2`: the growth is -3.74% (active).
`NC(N)=N/N=C/c1ccc([N+](=O)[O-])o1`: the growth was 83.1%.
Still for that read-out and setting: then `COc1ccccc1/C=C\C(=O)c1ccccc1`, with 110%; and `CC(=O)ON=C1C=CC(=C(C#N)c2ccccc2)C=C1`, with -30.6% (active); and `CCC(c1cccc(O)c1)C(CC)c1cccc(O)c1` (stereo not given), with 77.3%.

The same assay, now with this note: 100 µM.
Regarding `O=C(Nc1c(Cl)cccc1Cl)Oc1cccc2cccnc12`, the growth was 4.16% (active).
With `O=C(Nc1cccc(Br)c1)Oc1cccc2cccnc12`, the growth is -74.7% (active).
Turning to `COc1ccc(-c2cscc2N)cc1`, the growth was 40.9%.
